{"source": "PubChem BioAssay AID1159580", "about": "(chemical genetic matrix, 2015)", "assay": "chemical genetic growth profiling, strain panel (AID 1159580);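 further: tested at 20 µM; growth read once vehicle control cultures reached saturation at 30 °C; 1 = growth at the plate median or of vehicle wells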", "conditions": "S. cerevisiae deletion strains, growth OD", "note": "Where “and” joins values, the source holds several entries; their conditions need not be identical. Equal entries are not always repeated. Among all 5,500 compounds or so, about 2,000 (36%) were called active. Roughly 18% stayed inconclusive and do not appear here. This is one part of the list. A number with no mark means an inactive call. No stated cut-off is given here; in the data, active means normalized growth mostly below about 0.91 (no sharp cut-off); inconclusive means no clear call, values can overlap the other calls; inactive means mostly above about 0.92."}
{"smiles": "C=CCc1ccc2c(c1)OCO2", "values": [{"measurement": "normalized growth", "setting": "locus YAL013W, strain DEP1, stronger effect = lower value", "value": "0.863 (active)"}, {"measurement": "normalized growth", "setting": "locus YAL021C, strain ccr4, stronger effect = lower value", "value": 1.02}, {"measurement": "normalized growth", "setting": "locus YAL026C, strain drs2, stronger effect = lower value", "value": 1.04}, {"measurement": "normalized growth", "setting": "locus YAL030W, strain snc1, stronger effect = lower value", "value": 1.01}, {"measurement": "normalized growth", "setting": "locus YBL061C, strain skt5, stronger effect = lower value", "value": 1.02}, {"measurement": "normalized growth", "setting": "locus YBR009C, strain hhf1, stronger effect = lower value", "value": 1.05}, {"measurement": "normalized growth", "setting": "locus YBR021W, strain FUR4, stronger effect = lower value", "value": 1.03}, {"measurement": "normalized growth", "setting": "locus YBR023C, strain chs3, stronger effect = lower value", "value": 1.03}, {"measurement": "normalized growth", "setting": "locus YBR171W, strain sec66, stronger effect = lower value", "value": 1.02}, {"measurement": "normalized growth", "setting": "locus YBR229C, strain ROT2, stronger effect = lower value", "value": 1.02}, {"measurement": "normalized growth", "setting": "locus YBR231C, strain swc5, stronger effect = lower value", "value": 1.01}, {"measurement": "normalized growth", "setting": "locus YBR279W, strain paf1, stronger effect = lower value", "value": 1.03}, {"measurement": "normalized growth", "setting": "locus YCL011C, strain gbp2, stronger effect = lower value", "value": 1.03}, {"measurement": "normalized growth", "setting": "locus YCL016C, strain dcc1, stronger effect = lower value", "value": 1.05}, {"measurement": "normalized growth", "setting": "locus YCL029C, strain bik1, stronger effect = lower value", "value": 0.99}, {"measurement": "normalized growth", "setting": "locus YCL061C, strain MRC1, stronger effect = lower value", "value": 1.06}, {"measurement": "normalized growth", "setting": "locus YCL069W, strain vba3, stronger effect = lower value", "value": 1.01}, {"measurement": "normalized growth", "setting": "locus YCR088W, strain abp1, stronger effect = lower value", "value": 1.02}, {"measurement": "normalized growth", "setting": "locus YDL005C, strain med2, stronger effect = lower value", "value": 1.02}, {"measurement": "normalized growth", "setting": "locus YDL035C, strain GPR1, stronger effect = lower value", "value": 1.03}, {"measurement": "normalized growth", "setting": "locus YDL040C, strain nat1, stronger effect = lower value", "value": 1.01}, {"measurement": "normalized growth", "setting": "locus YDL074C, strain BRE1, stronger effect = lower value", "value": 1.02}, {"measurement": "normalized growth", "setting": "locus YDL101C, strain DUN1, stronger effect = lower value", "value": 0.999}, {"measurement": "normalized growth", "setting": "locus YDL185W, strain tfp1, stronger effect = lower value", "value": 1.01}, {"measurement": "normalized growth", "setting": "locus YDL192W, strain arf1, stronger effect = lower value", "value": 0.99}, {"measurement": "normalized growth", "setting": "locus YDR001C, strain nth1, stronger effect = lower value", "value": 1.02}, {"measurement": "normalized growth", "setting": "locus YDR069C, strain doa4, stronger effect = lower value", "value": 1.03}, {"measurement": "normalized growth", "setting": "locus YDR101C, strain arx1, stronger effect = lower value", "value": 0.985}, {"measurement": "normalized growth", "setting": "locus YDR137W, strain rgp1, stronger effect = lower value", "value": 1.05}, {"measurement": "normalized growth", "setting": "locus YDR159W, strain sac3, stronger effect = lower value", "value": 0.976}, {"measurement": "normalized growth", "setting": "locus YDR162C, strain NBP2, stronger effect = lower value", "value": 1.01}, {"measurement": "normalized growth", "setting": "locus YDR195W, strain ref2", "value": 0.982}, {"measurement": "normalized growth", "setting": "locus YDR297W, strain sur2, stronger effect = lower value", "value": 1.01}, {"measurement": "normalized growth", "setting": "locus YDR318W, strain mcm21, stronger effect = lower value", "value": 0.996}, {"measurement": "normalized growth", "setting": "locus YDR334W, strain swr1, stronger effect = lower value", "value": 1.03}, {"measurement": "normalized growth", "setting": "locus YDR335W, strain msn5, stronger effect = lower value", "value": 1.02}, {"measurement": "normalized growth", "setting": "locus YDR388W, stronger effect = lower value", "value": 0.987}, {"measurement": "normalized growth", "setting": "locus YDR392W, strain spt3, stronger effect = lower value", "value": 0.965}, {"measurement": "normalized growth", "setting": "locus YDR502C, strain sam2, stronger effect = lower value", "value": 0.992}, {"measurement": "normalized growth", "setting": "locus YEL003W, strain gim4, stronger effect = lower value", "value": 1.02}, {"measurement": "normalized growth", "setting": "locus YEL037C, strain rad23, stronger effect = lower value", "value": 1.02}, {"measurement": "normalized growth", "setting": "locus YEL061C, strain CIN8 (second series), stronger effect = lower value", "value": 1.02}, {"measurement": "normalized growth", "setting": "locus YEL061C, strain CIN8, stronger effect = lower value", "value": 1}, {"measurement": "normalized growth", "setting": "locus YER015W, strain faa2, stronger effect = lower value", "value": 1.01}, {"measurement": "normalized growth", "setting": "locus YER016W, strain bim1, stronger effect = lower value", "value": 1}, {"measurement": "normalized growth", "setting": "locus YER110C, stronger effect = lower value", "value": 0.982}, {"measurement": "normalized growth", "setting": "locus YER111C, strain swi4, stronger effect = lower value", "value": 1.02}, {"measurement": "normalized growth", "setting": "locus YER155C, strain BEM2 (second series), stronger effect = lower value", "value": 0.956}, {"measurement": "normalized growth", "setting": "locus YER155C, strain BEM2, stronger effect = lower value", "value": 0.999}, {"measurement": "normalized growth", "setting": "locus YER167W, strain BCK2, stronger effect = lower value", "value": 1.02}, {"measurement": "normalized growth", "setting": "locus YFR010W, strain ubp6, stronger effect = lower value", "value": 1.05}, {"measurement": "normalized growth", "setting": "locus YGL078C, strain dbp3, stronger effect = lower value", "value": 0.993}, {"measurement": "normalized growth", "setting": "locus YGL086W, strain mad1, stronger effect = lower value", "value": 0.988}, {"measurement": "normalized growth", "setting": "locus YGL167C, strain pmr1, stronger effect = lower value", "value": 1.02}, {"measurement": "normalized growth", "setting": "locus YGL173C, strain kem1, stronger effect = lower value", "value": 1.02}, {"measurement": "normalized growth", "setting": "locus YGL227W, strain vid30, stronger effect = lower value", "value": 1.01}, {"measurement": "normalized growth", "setting": "locus YGL240W, strain doc1, stronger effect = lower value", "value": 0.972}, {"measurement": "normalized growth", "setting": "locus YGL248W, strain PDE1, stronger effect = lower value", "value": 1.01}, {"measurement": "normalized growth", "setting": "locus YGL253W, strain hxk2, stronger effect = lower value", "value": 1.04}, {"measurement": "normalized growth", "setting": "locus YGR135W, strain pre9, stronger effect = lower value", "value": 1.01}, {"measurement": "normalized growth", "setting": "locus YGR229C, strain SMI1, stronger effect = lower value", "value": 1.03}, {"measurement": "normalized growth", "setting": "locus YGR252W, strain gcn5, stronger effect = lower value", "value": 1.06}, {"measurement": "normalized growth", "setting": "locus YHR013C, strain ard1, stronger effect = lower value", "value": 1.06}, {"measurement": "normalized growth", "setting": "locus YHR027C, strain rpn1, stronger effect = lower value", "value": 1.02}, {"measurement": "normalized growth", "setting": "locus YHR030C, strain SLT2, stronger effect = lower value", "value": "1 and 0.954"}, {"measurement": "normalized growth", "setting": "locus YHR079C, strain IRE1 (second series), stronger effect = lower value", "value": 0.989}, {"measurement": "normalized growth", "setting": "locus YHR079C, strain IRE1, stronger effect = lower value", "value": 0.965}, {"measurement": "normalized growth", "setting": "locus YHR094C, strain hxt1, stronger effect = lower value", "value": 0.981}, {"measurement": "normalized growth", "setting": "locus YHR129C, strain ARP1, stronger effect = lower value", "value": 1}, {"measurement": "normalized growth", "setting": "locus YHR142W, strain chs7, stronger effect = lower value", "value": 1.07}, {"measurement": "normalized growth", "setting": "locus YHR200W, strain rpn10, stronger effect = lower value", "value": 0.99}, {"measurement": "normalized growth", "setting": "locus YIL066C, strain RNR3, stronger effect = lower value", "value": 1.02}, {"measurement": "normalized growth", "setting": "locus YIL073C, strain SPO22, stronger effect = lower value", "value": 1.01}, {"measurement": "normalized growth", "setting": "locus YIL125W, strain kgd1, stronger effect = lower value", "value": 0.988}, {"measurement": "normalized growth", "setting": "locus YIR030C, strain dcg1, stronger effect = lower value", "value": 0.988}, {"measurement": "normalized growth", "setting": "locus YJL092W, strain hpr5, stronger effect = lower value", "value": 1.03}, {"measurement": "normalized growth", "setting": "locus YJL095W, strain BCK1 (second series), stronger effect = lower value", "value": 1.03}, {"measurement": "normalized growth", "setting": "locus YJL095W, strain BCK1, stronger effect = lower value", "value": 1.01}, {"measurement": "normalized growth", "setting": "locus YJL115W, strain asf1, stronger effect = lower value", "value": 1.02}, {"measurement": "normalized growth", "setting": "locus YJL129C, strain trk1, stronger effect = lower value", "value": 1.01}, {"measurement": "normalized growth", "setting": "locus YJL134W, strain LCB3, stronger effect = lower value", "value": 1}, {"measurement": "normalized growth", "setting": "locus YJL154C, strain vps35, stronger effect = lower value", "value": 1.01}, {"measurement": "normalized growth", "setting": "locus YJL164C, strain tpk1, stronger effect = lower value", "value": 1.04}, {"measurement": "normalized growth", "setting": "locus YJL166W, strain qcr8, stronger effect = lower value", "value": 1.04}, {"measurement": "normalized growth", "setting": "locus YJL168C, strain set2, stronger effect = lower value", "value": 0.987}, {"measurement": "normalized growth", "setting": "locus YJL187C, strain SWE1 (second series), stronger effect = lower value", "value": 1.01}, {"measurement": "normalized growth", "setting": "locus YJL187C, strain SWE1, stronger effect = lower value", "value": 1.03}]}
